{
  "source": "PubChem BioAssay AID1159580",
  "about": "(chemical genetic matrix, 2015)",
  "assay": "chemical genetic growth profiling, strain panel (AID 1159580);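 further: tested at 20 µM; growth read once vehicle control cultures reached saturation at 30 °C; 1 = growth at the plate median or of vehicle wells; lower values mean less growth of the strain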",
  "conditions": "growth OD",
  "note": "Among all 5,500 compounds or so, about 2,000 (36%) were called active. About 18% were inconclusive and are not listed. Some of the results follow. Values without a mark were called inactive. No stated cut-off is given here; in the data, active means normalized growth mostly below about 0.91 (no sharp cut-off); inconclusive means no clear call, values can overlap the other calls; inactive means mostly above about 0.92.",
  "data": [
    {"smiles": "CSc1nc(NC(C)C)nc(NC(C)C)n1", "values": [
      {"measurement": "normalized growth", "setting": "S. cerevisiae deletion strains, locus YJR075W, strain HOC1, hits give low values", "value": 1.02},
      {"measurement": "normalized growth", "setting": "S. cerevisiae deletion strains, locus YKL009W, strain mrt4, hits give low values", "value": 1.03},
      {"measurement": "normalized growth", "setting": "S. cerevisiae deletion strains, locus YKL068W, hits give low values", "value": 1},
      {"measurement": "normalized growth", "setting": "S. cerevisiae deletion strains, locus YKL085W, strain MDH1 (second series), hits give low values", "value": 1.01},
      {"measurement": "normalized growth", "setting": "S. cerevisiae deletion strains, locus YKL085W, strain MDH1, hits give low values", "value": 1.01},
      {"measurement": "normalized growth", "setting": "S. cerevisiae deletion strains, locus YKL160W, strain elf1, hits give low values", "value": 0.979},
      {"measurement": "normalized growth", "setting": "S. cerevisiae deletion strains, locus YKL190W, strain CNB1, hits give low values", "value": 1.02},
      {"measurement": "normalized growth", "setting": "S. cerevisiae deletion strains, locus YKR001C, strain vps1, hits give low values", "value": 1.03},
      {"measurement": "normalized growth", "setting": "S. cerevisiae deletion strains, locus YKR026C, strain gcn3, hits give low values", "value": 0.973},
      {"measurement": "normalized growth", "setting": "S. cerevisiae deletion strains, locus YKR091W, strain srl3, hits give low values", "value": 0.973},
      {"measurement": "normalized growth", "setting": "S. cerevisiae deletion strains, locus YLL001W, strain dnm1, hits give low values", "value": 0.979},
      {"measurement": "normalized growth", "setting": "S. cerevisiae deletion strains, locus YLL026W, hits give low values", "value": 0.975},
      {"measurement": "normalized growth", "setting": "S. cerevisiae deletion strains, locus YLL041C, strain sdh2, hits give low values", "value": 0.983},
      {"measurement": "normalized growth", "setting": "S. cerevisiae deletion strains, locus YLR027C, strain aat2, hits give low values", "value": 0.967},
      {"measurement": "normalized growth", "setting": "S. cerevisiae deletion strains, locus YLR039C, strain RIC1, hits give low values", "value": 0.987},
      {"measurement": "normalized growth", "setting": "S. cerevisiae deletion strains, locus YLR058C, strain SHM2, hits give low values", "value": 1.01},
      {"measurement": "normalized growth", "setting": "S. cerevisiae deletion strains, locus YLR102C, strain apc9, hits give low values", "value": 1},
      {"measurement": "normalized growth", "setting": "S. cerevisiae deletion strains, locus YLR113W, strain HOG1, hits give low values", "value": 0.993},
      {"measurement": "normalized growth", "setting": "S. cerevisiae deletion strains, locus YLR221C, strain rsa3, hits give low values", "value": 0.971},
      {"measurement": "normalized growth", "setting": "S. cerevisiae deletion strains, locus YLR258W, strain gsy2, hits give low values", "value": 0.964},
      {"measurement": "normalized growth", "setting": "S. cerevisiae deletion strains, locus YLR262C, strain YPT6 (second series), hits give low values", "value": "0.856 (active)"},
      {"measurement": "normalized growth", "setting": "S. cerevisiae deletion strains, locus YLR262C, strain YPT6, hits give low values", "value": 1.03},
      {"measurement": "normalized growth", "setting": "S. cerevisiae deletion strains, locus YLR268W, strain sec22, hits give low values", "value": 1.01},
      {"measurement": "normalized growth", "setting": "S. cerevisiae deletion strains, locus YLR320W, strain mms22, hits give low values", "value": 0.961},
      {"measurement": "normalized growth", "setting": "S. cerevisiae deletion strains, locus YLR330W, strain CHS5, hits give low values", "value": 1.01},
      {"measurement": "normalized growth", "setting": "S. cerevisiae deletion strains, locus YLR342W, strain FKS1 (second series), hits give low values", "value": 0.974},
      {"measurement": "normalized growth", "setting": "S. cerevisiae deletion strains, locus YLR342W, strain FKS1, hits give low values", "value": 0.958},
      {"measurement": "normalized growth", "setting": "S. cerevisiae deletion strains, locus YLR357W, strain rsc2, hits give low values", "value": 0.923},
      {"measurement": "normalized growth", "setting": "S. cerevisiae deletion strains, locus YLR370C, strain arc18, hits give low values", "value": 0.969},
      {"measurement": "normalized growth", "setting": "S. cerevisiae deletion strains, locus YLR371W, strain rom2, hits give low values", "value": 0.999},
      {"measurement": "normalized growth", "setting": "S. cerevisiae deletion strains, locus YLR384C, strain iki3, hits give low values", "value": 0.972},
      {"measurement": "normalized growth", "setting": "S. cerevisiae deletion strains, locus YLR418C, strain cdc73, hits give low values", "value": 1.04},
      {"measurement": "normalized growth", "setting": "S. cerevisiae deletion strains, locus YML016C, strain PPZ1, hits give low values", "value": 0.989},
      {"measurement": "normalized growth", "setting": "S. cerevisiae deletion strains, locus YML032C, strain rad52, hits give low values", "value": 1.03},
      {"measurement": "normalized growth", "setting": "S. cerevisiae deletion strains, locus YML120C, strain ndi1, hits give low values", "value": 0.966},
      {"measurement": "normalized growth", "setting": "S. cerevisiae deletion strains, locus YML124C, strain tub3, hits give low values", "value": 1.02},
      {"measurement": "normalized growth", "setting": "S. cerevisiae deletion strains, locus YMR058W, strain fet3, hits give low values", "value": 0.97},
      {"measurement": "normalized growth", "setting": "S. cerevisiae deletion strains, locus YMR078C, strain ctf18, hits give low values", "value": 1.02},
      {"measurement": "normalized growth", "setting": "S. cerevisiae deletion strains, locus YMR125W, strain sto1, hits give low values", "value": 0.958},
      {"measurement": "normalized growth", "setting": "S. cerevisiae deletion strains, locus YMR129W, hits give low values", "value": 0.973},
      {"measurement": "normalized growth", "setting": "S. cerevisiae deletion strains, locus YMR205C, strain PFK2, hits give low values", "value": 0.944},
      {"measurement": "normalized growth", "setting": "S. cerevisiae deletion strains, locus YMR223W, strain ubp8, hits give low values", "value": 1.01},
      {"measurement": "normalized growth", "setting": "S. cerevisiae deletion strains, locus YMR231W, strain pep5, hits give low values", "value": 0.973},
      {"measurement": "normalized growth", "setting": "S. cerevisiae deletion strains, locus YMR263W, strain SAP30, hits give low values", "value": 1.02},
      {"measurement": "normalized growth", "setting": "S. cerevisiae deletion strains, locus YMR307W, strain GAS1, hits give low values", "value": 1.05},
      {"measurement": "normalized growth", "setting": "S. cerevisiae deletion strains, locus YNL067W, strain RPL9B, hits give low values", "value": 0.999},
      {"measurement": "normalized growth", "setting": "S. cerevisiae deletion strains, locus YNL071W, strain lat1, hits give low values", "value": 0.978},
      {"measurement": "normalized growth", "setting": "S. cerevisiae deletion strains, locus YNL128W, strain TEP1, hits give low values", "value": 1.01},
      {"measurement": "normalized growth", "setting": "S. cerevisiae deletion strains, locus YNL153C, strain GIM3, hits give low values", "value": 1},
      {"measurement": "normalized growth", "setting": "S. cerevisiae deletion strains, locus YNL183C, strain NPR1, hits give low values", "value": 0.969},
      {"measurement": "normalized growth", "setting": "S. cerevisiae deletion strains, locus YNL209W, strain ssb2, hits give low values", "value": 0.987},
      {"measurement": "normalized growth", "setting": "S. cerevisiae deletion strains, locus YNL233W, strain BNI4, hits give low values", "value": 1.02},
      {"measurement": "normalized growth", "setting": "S. cerevisiae deletion strains, locus YNL248C, strain rpa49, hits give low values", "value": 0.979},
      {"measurement": "normalized growth", "setting": "S. cerevisiae deletion strains, locus YNL250W, strain rad50, hits give low values", "value": 1.01},
      {"measurement": "normalized growth", "setting": "S. cerevisiae deletion strains, locus YNL271C, strain bni1, hits give low values", "value": 1.01},
      {"measurement": "normalized growth", "setting": "S. cerevisiae deletion strains, locus YNL298W, strain CLA4, hits give low values", "value": 1},
      {"measurement": "normalized growth", "setting": "S. cerevisiae deletion strains, locus YNL307C, strain MCK1, hits give low values", "value": 1.01},
      {"measurement": "normalized growth", "setting": "S. cerevisiae deletion strains, locus YNL322C, strain KRE1 (second series), hits give low values", "value": 0.962},
      {"measurement": "normalized growth", "setting": "S. cerevisiae deletion strains, locus YNL322C, strain KRE1, hits give low values", "value": 1.01},
      {"measurement": "normalized growth", "setting": "S. cerevisiae deletion strains, locus YNR049C, strain mso1, hits give low values", "value": 0.953},
      {"measurement": "normalized growth", "setting": "S. cerevisiae deletion strains, locus YNR052C, strain pop2, hits give low values", "value": 1.02},
      {"measurement": "normalized growth", "setting": "S. cerevisiae deletion strains, locus YOL006C, strain TOP1, hits give low values", "value": 1.02},
      {"measurement": "normalized growth", "setting": "S. cerevisiae deletion strains, locus YOL012C, strain htz1", "value": 0.96},
      {"measurement": "normalized growth", "setting": "S. cerevisiae deletion strains, locus YOL147C, strain pex11, hits give low values", "value": 1.02},
      {"measurement": "normalized growth", "setting": "S. cerevisiae deletion strains, locus YOR001W, strain rrp6, hits give low values", "value": 0.98},
      {"measurement": "normalized growth", "setting": "S. cerevisiae deletion strains, locus YOR061W, strain CKA2, hits give low values", "value": 1},
      {"measurement": "normalized growth", "setting": "S. cerevisiae deletion strains, locus YOR069W, strain VPS5, hits give low values", "value": 1.01},
      {"measurement": "normalized growth", "setting": "S. cerevisiae deletion strains, locus YOR070C, strain gyp1, hits give low values", "value": 0.962},
      {"measurement": "normalized growth", "setting": "S. cerevisiae deletion strains, locus YOR080W, strain dia2, hits give low values", "value": 0.963},
      {"measurement": "normalized growth", "setting": "S. cerevisiae deletion strains, locus YOR083W, strain WHI5, hits give low values", "value": 0.969},
      {"measurement": "normalized growth", "setting": "S. cerevisiae deletion strains, locus YOR106W, strain vam3, hits give low values", "value": 0.956},
      {"measurement": "normalized growth", "setting": "S. cerevisiae deletion strains, locus YOR136W, strain idh2, hits give low values", "value": 1.03},
      {"measurement": "normalized growth", "setting": "S. cerevisiae deletion strains, locus YOR144C, strain elg1, hits give low values", "value": 1.01},
      {"measurement": "normalized growth", "setting": "S. cerevisiae deletion strains, locus YOR184W, strain ser1, hits give low values", "value": 1.03},
      {"measurement": "normalized growth", "setting": "S. cerevisiae deletion strains, locus YOR231W, strain MKK1, hits give low values", "value": 1.03},
      {"measurement": "normalized growth", "setting": "S. cerevisiae deletion strains, locus YOR265W, strain rbl2, hits give low values", "value": 0.962},
      {"measurement": "normalized growth", "setting": "S. cerevisiae deletion strains, locus YOR270C, strain vph1, hits give low values", "value": 0.934},
      {"measurement": "normalized growth", "setting": "S. cerevisiae deletion strains, locus YOR290C, strain snf2, hits give low values", "value": 0.95},
      {"measurement": "normalized growth", "setting": "S. cerevisiae deletion strains, locus YOR316C, strain cot1, hits give low values", "value": 1.01},
      {"measurement": "normalized growth", "setting": "S. cerevisiae deletion strains, locus YPL051W, strain arl3, hits give low values", "value": 0.963},
      {"measurement": "normalized growth", "setting": "S. cerevisiae deletion strains, locus YPL055C, strain LGE1, hits give low values", "value": 1.04},
      {"measurement": "normalized growth", "setting": "S. cerevisiae deletion strains, locus YPL078C, strain atp4, hits give low values", "value": 0.969},
      {"measurement": "normalized growth", "setting": "S. cerevisiae deletion strains, locus YPL106C, strain sse1, hits give low values", "value": 0.986},
      {"measurement": "normalized growth", "setting": "S. cerevisiae deletion strains, locus YPL240C, strain hsp82, hits give low values", "value": 0.966},
      {"measurement": "normalized growth", "setting": "S. cerevisiae deletion strains, locus YPL241C, strain CIN2, hits give low values", "value": 1.01},
      {"measurement": "normalized growth", "setting": "S. cerevisiae deletion strains, locus YPL256C, strain CLN2, hits give low values", "value": 1.04},
      {"measurement": "normalized growth", "setting": "S. cerevisiae deletion strains, locus YPR119W, strain clb2, hits give low values", "value": 1.02},
      {"measurement": "normalized growth", "setting": "S. cerevisiae deletion strains, locus YPR141C, strain kar3, hits give low values", "value": 1.02},
      {"measurement": "normalized growth", "setting": "S. cerevisiae deletion strains, locus YPR163C, strain tif3, hits give low values", "value": 1.02},
      {"measurement": "normalized growth", "setting": "S. cerevisiae deletion strains, locus YPR167C, strain met16, hits give low values", "value": 1.01},
      {"measurement": "normalized growth", "setting": "S. cerevisiae deletion strains, strain wtn01, hits give low values", "value": 1.01},
      {"measurement": "normalized growth", "setting": "S. cerevisiae strains, strain wild type, hits give low values", "value": 1.01}
    ]}
  ]
}
